# Measurements published in PubChem BioAssay AID1159580 (chemical genetic matrix, 2015).
# Several values for one entry are separate records, joined by “and”; a condition that tells them apart may be missing. Identical values can stand only once. Screen size: about 5,500 compounds; about 2,000 (36%) were called active. About 18% were inconclusive and are not listed. This is one part of the list. A number with no mark means an inactive call. No stated cut-off is given here; in the data, active means normalized growth mostly below about 0.91 (no sharp cut-off); inconclusive means no clear call, values can overlap the other calls; inactive means mostly above about 0.92.
# Experiment: chemical genetic growth profiling, strain panel (AID 1159580);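 further: tested at 20 µM; growth read once vehicle control cultures reached saturation at 30 °C; 1 = growth at the plate median or of vehicle wells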
# Conditions: S. cerevisiae deletion strains, growth OD
structure (smiles),measurement,setting,value
CO/N=C(\C(=O)N[C@@H]1C(=O)N2C(C(=O)O)=C(CSc3nc(=O)c(O)nn3C)CS[C@H]12)c1csc(N)n1,normalized growth,"locus YAL021C, strain ccr4, stronger effect = lower value",0.982
same,normalized growth,"locus YAL026C, strain drs2, stronger effect = lower value",0.974
same,normalized growth,"locus YAL030W, strain snc1, stronger effect = lower value",0.984
same,normalized growth,"locus YBL061C, strain skt5, stronger effect = lower value",0.966
same,normalized growth,"locus YBR009C, strain hhf1, stronger effect = lower value",0.985
same,normalized growth,"locus YBR021W, strain FUR4, stronger effect = lower value",1.03
same,normalized growth,"locus YBR023C, strain chs3, stronger effect = lower value",0.979
same,normalized growth,"locus YBR171W, strain sec66, stronger effect = lower value",0.96
same,normalized growth,"locus YBR229C, strain ROT2, stronger effect = lower value",0.999
same,normalized growth,"locus YBR231C, strain swc5, stronger effect = lower value",0.975
same,normalized growth,"locus YBR279W, strain paf1, stronger effect = lower value",0.959
same,normalized growth,"locus YCL011C, strain gbp2, stronger effect = lower value",0.958
same,normalized growth,"locus YCL016C, strain dcc1, stronger effect = lower value",0.976
same,normalized growth,"locus YCL029C, strain bik1, stronger effect = lower value",0.986
same,normalized growth,"locus YCL061C, strain MRC1, stronger effect = lower value",0.969
same,normalized growth,"locus YCL069W, strain vba3, stronger effect = lower value",0.986
same,normalized growth,"locus YCR088W, strain abp1, stronger effect = lower value",0.962
same,normalized growth,"locus YDL005C, strain med2, stronger effect = lower value",0.984
same,normalized growth,"locus YDL035C, strain GPR1, stronger effect = lower value",0.982
same,normalized growth,"locus YDL040C, strain nat1, stronger effect = lower value",0.973
same,normalized growth,"locus YDL074C, strain BRE1, stronger effect = lower value",1.03
same,normalized growth,"locus YDL101C, strain DUN1, stronger effect = lower value",0.996
same,normalized growth,"locus YDL134C, strain PPH21, stronger effect = lower value",1
same,normalized growth,"locus YDL185W, strain tfp1, stronger effect = lower value",0.946
same,normalized growth,"locus YDL192W, strain arf1, stronger effect = lower value",0.984
same,normalized growth,"locus YDR001C, strain nth1, stronger effect = lower value",0.959
same,normalized growth,"locus YDR069C, strain doa4, stronger effect = lower value",1
same,normalized growth,"locus YDR101C, strain arx1, stronger effect = lower value",1.02
same,normalized growth,"locus YDR137W, strain rgp1, stronger effect = lower value",0.968
same,normalized growth,"locus YDR159W, strain sac3, stronger effect = lower value",0.921
same,normalized growth,"locus YDR162C, strain NBP2, stronger effect = lower value",0.97
same,normalized growth,"locus YDR195W, strain ref2",1.01
same,normalized growth,"locus YDR297W, strain sur2, stronger effect = lower value",0.98
same,normalized growth,"locus YDR318W, strain mcm21, stronger effect = lower value",0.982
same,normalized growth,"locus YDR334W, strain swr1, stronger effect = lower value",0.931
same,normalized growth,"locus YDR335W, strain msn5, stronger effect = lower value",0.966
same,normalized growth,"locus YDR388W, stronger effect = lower value",0.981
same,normalized growth,"locus YDR392W, strain spt3, stronger effect = lower value",0.968
same,normalized growth,"locus YDR502C, strain sam2, stronger effect = lower value",1.01
same,normalized growth,"locus YEL003W, strain gim4, stronger effect = lower value",0.972
same,normalized growth,"locus YEL037C, strain rad23, stronger effect = lower value",0.969
same,normalized growth,"locus YEL061C, strain CIN8 (second series), stronger effect = lower value",0.947
same,normalized growth,"locus YEL061C, strain CIN8, stronger effect = lower value",1
same,normalized growth,"locus YER015W, strain faa2, stronger effect = lower value",0.977
same,normalized growth,"locus YER016W, strain bim1, stronger effect = lower value",0.976
same,normalized growth,"locus YER110C, stronger effect = lower value",0.974
same,normalized growth,"locus YER111C, strain swi4, stronger effect = lower value",0.979
same,normalized growth,"locus YER155C, strain BEM2 (second series), stronger effect = lower value",0.959
same,normalized growth,"locus YER155C, strain BEM2, stronger effect = lower value",1.01
same,normalized growth,"locus YER167W, strain BCK2, stronger effect = lower value",0.988
same,normalized growth,"locus YFR010W, strain ubp6, stronger effect = lower value",0.959
same,normalized growth,"locus YGL078C, strain dbp3, stronger effect = lower value",0.992
same,normalized growth,"locus YGL086W, strain mad1, stronger effect = lower value",1.03
same,normalized growth,"locus YGL167C, strain pmr1, stronger effect = lower value",0.956
same,normalized growth,"locus YGL173C, strain kem1, stronger effect = lower value",0.975
same,normalized growth,"locus YGL227W, strain vid30, stronger effect = lower value",0.977
same,normalized growth,"locus YGL240W, strain doc1, stronger effect = lower value",0.975
same,normalized growth,"locus YGL248W, strain PDE1, stronger effect = lower value",1
same,normalized growth,"locus YGL253W, strain hxk2, stronger effect = lower value",0.981
same,normalized growth,"locus YGR135W, strain pre9, stronger effect = lower value",0.948
same,normalized growth,"locus YGR252W, strain gcn5, stronger effect = lower value",1.02
same,normalized growth,"locus YHR013C, strain ard1, stronger effect = lower value",1.2 [resistant] (active)
same,normalized growth,"locus YHR027C, strain rpn1, stronger effect = lower value",0.978
same,normalized growth,"locus YHR030C, strain SLT2, stronger effect = lower value",0.988 and 1.01
same,normalized growth,"locus YHR079C, strain IRE1 (second series), stronger effect = lower value",0.966
same,normalized growth,"locus YHR079C, strain IRE1, stronger effect = lower value",1.01
same,normalized growth,"locus YHR094C, strain hxt1, stronger effect = lower value",0.976
same,normalized growth,"locus YHR129C, strain ARP1, stronger effect = lower value",0.992
same,normalized growth,"locus YHR142W, strain chs7, stronger effect = lower value",0.982
same,normalized growth,"locus YHR200W, strain rpn10, stronger effect = lower value",0.984
same,normalized growth,"locus YIL066C, strain RNR3, stronger effect = lower value",1.02
same,normalized growth,"locus YIL073C, strain SPO22, stronger effect = lower value",0.941
same,normalized growth,"locus YIL125W, strain kgd1, stronger effect = lower value",0.985
same,normalized growth,"locus YIR030C, strain dcg1, stronger effect = lower value",0.961
same,normalized growth,"locus YJL092W, strain hpr5, stronger effect = lower value",0.975
same,normalized growth,"locus YJL095W, strain BCK1 (second series), stronger effect = lower value",0.966
same,normalized growth,"locus YJL095W, strain BCK1, stronger effect = lower value",1.02 and 0.999
same,normalized growth,"locus YJL115W, strain asf1, stronger effect = lower value",0.952
same,normalized growth,"locus YJL129C, strain trk1, stronger effect = lower value",0.958
same,normalized growth,"locus YJL134W, strain LCB3, stronger effect = lower value",0.993
same,normalized growth,"locus YJL154C, strain vps35, stronger effect = lower value",0.954
same,normalized growth,"locus YJL164C, strain tpk1, stronger effect = lower value",0.992
same,normalized growth,"locus YJL166W, strain qcr8, stronger effect = lower value",0.981
same,normalized growth,"locus YJL168C, strain set2, stronger effect = lower value",0.998
same,normalized growth,"locus YJL187C, strain SWE1 (second series), stronger effect = lower value",1.01
same,normalized growth,"locus YJR043C, strain POL32, stronger effect = lower value",1.03
same,normalized growth,"locus YJR066W, strain TOR1, stronger effect = lower value",0.965
same,normalized growth,"locus YJR075W, strain HOC1, stronger effect = lower value",0.994
same,normalized growth,"locus YKL009W, strain mrt4, stronger effect = lower value",0.974
same,normalized growth,"locus YKL068W, stronger effect = lower value",0.974
same,normalized growth,"locus YKL085W, strain MDH1 (second series), stronger effect = lower value",0.984
same,normalized growth,"locus YKL085W, strain MDH1, stronger effect = lower value",0.984
same,normalized growth,"locus YKL160W, strain elf1, stronger effect = lower value",0.968
same,normalized growth,"locus YKL190W, strain CNB1, stronger effect = lower value",0.992
same,normalized growth,"locus YKR001C, strain vps1, stronger effect = lower value",0.993
same,normalized growth,"locus YKR026C, strain gcn3, stronger effect = lower value",0.974
same,normalized growth,"locus YKR091W, strain srl3, stronger effect = lower value",0.982
same,normalized growth,"locus YLL001W, strain dnm1, stronger effect = lower value",0.965
same,normalized growth,"locus YLL026W, stronger effect = lower value",0.986
same,normalized growth,"locus YLL041C, strain sdh2, stronger effect = lower value",0.949
same,normalized growth,"locus YLR027C, strain aat2, stronger effect = lower value",0.971
same,normalized growth,"locus YLR039C, strain RIC1, stronger effect = lower value",0.988
same,normalized growth,"locus YLR058C, strain SHM2, stronger effect = lower value",0.994
same,normalized growth,"locus YLR102C, strain apc9, stronger effect = lower value",0.985
same,normalized growth,"locus YLR113W, strain HOG1, stronger effect = lower value",1.04
same,normalized growth,"locus YLR221C, strain rsa3, stronger effect = lower value",0.969
same,normalized growth,"locus YLR258W, strain gsy2, stronger effect = lower value",0.957
same,normalized growth,"locus YLR262C, strain YPT6 (second series), stronger effect = lower value",0.947
same,normalized growth,"locus YLR262C, strain YPT6, stronger effect = lower value",0.982
same,normalized growth,"locus YLR268W, strain sec22, stronger effect = lower value",0.992
same,normalized growth,"locus YLR320W, strain mms22, stronger effect = lower value",0.97
same,normalized growth,"locus YLR330W, strain CHS5, stronger effect = lower value",0.983
same,normalized growth,"locus YLR342W, strain FKS1 (second series), stronger effect = lower value",0.985
same,normalized growth,"locus YLR342W, strain FKS1, stronger effect = lower value",0.983
same,normalized growth,"locus YLR357W, strain rsc2, stronger effect = lower value",0.893
same,normalized growth,"locus YLR370C, strain arc18, stronger effect = lower value",0.971
same,normalized growth,"locus YLR371W, strain rom2, stronger effect = lower value",0.979
same,normalized growth,"locus YLR384C, strain iki3, stronger effect = lower value",0.967
same,normalized growth,"locus YLR418C, strain cdc73, stronger effect = lower value",0.994
same,normalized growth,"locus YML016C, strain PPZ1, stronger effect = lower value",0.996
same,normalized growth,"locus YML032C, strain rad52, stronger effect = lower value",1.02
same,normalized growth,"locus YML120C, strain ndi1, stronger effect = lower value",0.986
same,normalized growth,"locus YML124C, strain tub3, stronger effect = lower value",0.989
same,normalized growth,"locus YMR058W, strain fet3, stronger effect = lower value",0.969
same,normalized growth,"locus YMR078C, strain ctf18, stronger effect = lower value",0.964
same,normalized growth,"locus YMR125W, strain sto1, stronger effect = lower value",0.958
same,normalized growth,"locus YMR129W, stronger effect = lower value",0.996
same,normalized growth,"locus YMR205C, strain PFK2, stronger effect = lower value",0.968
same,normalized growth,"locus YMR223W, strain ubp8, stronger effect = lower value",0.96
same,normalized growth,"locus YMR231W, strain pep5, stronger effect = lower value",0.977
same,normalized growth,"locus YMR263W, strain SAP30, stronger effect = lower value",1.01
same,normalized growth,"locus YMR307W, strain GAS1, stronger effect = lower value",0.981
same,normalized growth,"locus YNL067W, strain RPL9B, stronger effect = lower value",1.02
same,normalized growth,"locus YNL071W, strain lat1, stronger effect = lower value",0.956
same,normalized growth,"locus YNL183C, strain NPR1, stronger effect = lower value",0.96
same,normalized growth,"locus YNL209W, strain ssb2, stronger effect = lower value",0.961
same,normalized growth,"locus YNL233W, strain BNI4, stronger effect = lower value",1.03
same,normalized growth,"locus YNL248C, strain rpa49, stronger effect = lower value",0.924
same,normalized growth,"locus YNL250W, strain rad50, stronger effect = lower value",0.951
same,normalized growth,"locus YNL271C, strain bni1, stronger effect = lower value",0.992
same,normalized growth,"locus YNL298W, strain CLA4, stronger effect = lower value",0.969
same,normalized growth,"locus YNL307C, strain MCK1, stronger effect = lower value",0.987
same,normalized growth,"locus YNL322C, strain KRE1 (second series), stronger effect = lower value",0.978
same,normalized growth,"locus YNR049C, strain mso1, stronger effect = lower value",0.97
same,normalized growth,"locus YNR052C, strain pop2, stronger effect = lower value",0.986
same,normalized growth,"locus YOL006C, strain TOP1, stronger effect = lower value",1.11
same,normalized growth,"locus YOL012C, strain htz1",0.913
same,normalized growth,"locus YOL147C, strain pex11, stronger effect = lower value",0.972
same,normalized growth,"locus YOR001W, strain rrp6, stronger effect = lower value",0.963
same,normalized growth,"locus YOR061W, strain CKA2, stronger effect = lower value",0.998
same,normalized growth,"locus YOR069W, strain VPS5, stronger effect = lower value",0.988
same,normalized growth,"locus YOR070C, strain gyp1, stronger effect = lower value",0.977
same,normalized growth,"locus YOR080W, strain dia2, stronger effect = lower value",0.971
same,normalized growth,"locus YOR083W, strain WHI5, stronger effect = lower value",0.981
same,normalized growth,"locus YOR106W, strain vam3, stronger effect = lower value",0.933
same,normalized growth,"locus YOR136W, strain idh2, stronger effect = lower value",0.994
same,normalized growth,"locus YOR144C, strain elg1, stronger effect = lower value",0.993
same,normalized growth,"locus YOR184W, strain ser1, stronger effect = lower value",0.974
same,normalized growth,"locus YOR231W, strain MKK1, stronger effect = lower value",1.04
same,normalized growth,"locus YOR265W, strain rbl2, stronger effect = lower value",0.976
same,normalized growth,"locus YOR270C, strain vph1, stronger effect = lower value",0.947
same,normalized growth,"locus YOR290C, strain snf2, stronger effect = lower value",0.962
same,normalized growth,"locus YOR316C, strain cot1, stronger effect = lower value",0.982
same,normalized growth,"locus YPL051W, strain arl3, stronger effect = lower value",0.964
same,normalized growth,"locus YPL055C, strain LGE1, stronger effect = lower value",1.07
same,normalized growth,"locus YPL078C, strain atp4, stronger effect = lower value",0.991
same,normalized growth,"locus YPL106C, strain sse1, stronger effect = lower value",0.917
same,normalized growth,"locus YPL240C, strain hsp82, stronger effect = lower value",0.975
same,normalized growth,"locus YPL241C, strain CIN2, stronger effect = lower value",0.982
same,normalized growth,"locus YPL256C, strain CLN2, stronger effect = lower value",1.02
same,normalized growth,"locus YPR119W, strain clb2, stronger effect = lower value",0.988
same,normalized growth,"locus YPR141C, strain kar3, stronger effect = lower value",0.995
same,normalized growth,"locus YPR163C, strain tif3, stronger effect = lower value",0.968
same,normalized growth,"locus YPR167C, strain met16, stronger effect = lower value",0.976
same,normalized growth,"strain wtn01, stronger effect = lower value",0.981
